Data on nine compounds can be found in PubChem BioAssay (NCI).

This is part of a sample that, as a whole, favours compounds with a hit. Of some 83,000 tested, about 20% had one in any assay.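 How to read the values: 0–100, growth inhibition (40 = 60% inhibited); 0, no net growth; -100 to 0, cell death (-40 = 40% of starting cells died; -100 = all dead).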 A number with no mark means an inactive call. Activity calls are given as the source filed them. Rule for the calls: active = growth percent below 10; inactive = the rest.

Some test systems named below: MALME-3M melanoma; MDA-MB-231 breast; SF-268 CNS; SF-295 CNS; SF-539 CNS; UACC-257 melanoma; M14 melanoma; HCT-15 colon; HT29 colon; SNB-19 CNS; U251 CNS; PC-3 prostate; UACC-62 melanoma; SK-MEL-28 melanoma; SK-MEL-2 melanoma; RXF 393 renal; SK-MEL-5 melanoma; LOX IMVI melanoma; SNB-75 CNS.
What all share (assay): NCI-60 one-dose screen, 48 h (100 = growth as untreated, 0 = no growth, -100 = all killed)
Holding throughout (settings): 10 µM unless noted

With `Oc1ccccc1/C=N\Nc1ccccc1`, the growth is 95% in the assay with MALME-3M melanoma; 26.7% in the assay on MDA-MB-231 breast; 61.8% with SF-268 CNS; 19.9% with SF-295 CNS; 3.41% (active) in the assay with SF-539 CNS; 95.7% with UACC-257 melanoma. Besides, the growth was 39.4% in the assay with M14 melanoma; 25.6% in the assay with HCT-15 colon; 95.9% in the assay on HT29 colon; 86% in the assay with SNB-19 CNS; 75.9% with U251 CNS; 36.3% with PC-3 prostate. Further, the growth was -5.08% (active) with UACC-62 melanoma, 102% in the assay with SK-MEL-28 melanoma and 92.1% with SK-MEL-2 melanoma.

In the case of `c1ccc(-c2nn[nH]n2)c(-c2ccc(CN3CCN(c4nsc5ccccc45)CC3)cc2)c1`, the growth was 108% in the assay with MALME-3M melanoma; 88.6% with MDA-MB-231 breast; 113% with RXF 393 renal; 98.3% in the assay on SF-268 CNS; 94.1% with SF-295 CNS; 99.8% in the assay with UACC-257 melanoma. The growth in the assay on M14 melanoma is 108%; in the assay with HT29 colon, 58.6%; in the assay on SNB-19 CNS, 98.3%; in the assay with U251 CNS, 85.5%; in the assay with PC-3 prostate, 84.7%; in the assay with SK-MEL-5 melanoma it was 97.2%. The growth is 91.4% with UACC-62 melanoma, 102% with LOX IMVI melanoma, 113% in the assay with SK-MEL-28 melanoma and 120% in the assay with SK-MEL-2 melanoma.

On to `O=C(Cc1ccccn1)C(F)(F)C(F)(F)C(F)(F)F`, for which the growth is 110% in the assay with MALME-3M melanoma; 102% in the assay on MDA-MB-231 breast; 125% in the assay on RXF 393 renal; 125% with SF-268 CNS; 104% in the assay with SF-539 CNS; 110% with M14 melanoma. Moreover, the growth in the assay with HCT-15 colon is 109%; in the assay with HT29 colon it was 111%; in the assay on SNB-75 CNS, 93.6%; in the assay on SNB-19 CNS it was 99.8%; with PC-3 prostate, 91.3%; in the assay with SK-MEL-5 melanoma it was 110%. Moreover, the growth is 102% in the assay on UACC-62 melanoma, 95.5% in the assay with LOX IMVI melanoma, 105% in the assay with SK-MEL-28 melanoma and 109% in the assay on SK-MEL-2 melanoma.

Turning to `Cc1c(C(N)=O)sc2c1c(=O)n(Cc1ccccc1)c1nnc(S(=O)(=O)CC(=O)Nc3ccc(Cl)cc3)n21`, the growth with MALME-3M melanoma was 30%; in the assay with MDA-MB-231 breast it was 20.5%; in the assay with RXF 393 renal, 41.8%; with SF-268 CNS it was 73.6%; with SF-295 CNS, 35.1%; in the assay on UACC-257 melanoma it was 47.4%. For the same compound, the growth with M14 melanoma was 45.2%; in the assay with HCT-15 colon, 73.1%; in the assay with HT29 colon, 21.9%; in the assay with SNB-19 CNS, 64.9%; with U251 CNS, 35.2%; in the assay with PC-3 prostate, 35%. Also, the growth with SK-MEL-5 melanoma was 55.2%; with UACC-62 melanoma, 67.4%; in the assay with LOX IMVI melanoma, 44.1%; in the assay on SK-MEL-2 melanoma, 33.1%.

For the compound `COc1cc(C2NC(c3ccc(Cl)cc3)C(C)/C(=N/NC(N)=S)C2C)cc(OC)c1OC` (configuration not stated), the growth was 73% with MALME-3M melanoma; 101% in the assay on MDA-MB-231 breast; 85.9% in the assay with RXF 393 renal; 101% in the assay on SF-268 CNS; 117% with SF-295 CNS; 88.8% in the assay on SF-539 CNS. Further, the growth in the assay with UACC-257 melanoma was 103%; in the assay with M14 melanoma, 92.7%; with HT29 colon, 64.7%; with SNB-75 CNS, 81%; in the assay with SNB-19 CNS, 78.2%; in the assay on U251 CNS, 73.4%. For the same compound, the growth in the assay with PC-3 prostate is 73.8%; in the assay on SK-MEL-5 melanoma it was 79.4%; in the assay on UACC-62 melanoma, 94%; with SK-MEL-28 melanoma it was 108%; in the assay on SK-MEL-2 melanoma, 83.6%.

For the compound `Cc1nn(-c2ccc(Cl)cc2)c2nc3c(nc12)C(=O)C(=O)c1ccccc1-3`, the growth is 36.8% in the assay with MALME-3M melanoma; 40.4% in the assay with MDA-MB-231 breast; 89.6% in the assay with RXF 393 renal; 89.3% in the assay with SF-268 CNS; 12.1% in the assay with SF-295 CNS; 69.2% with UACC-257 melanoma. For the same compound, the growth in the assay on M14 melanoma was 75.5%; in the assay with HCT-15 colon it was 73.9%; in the assay on HT29 colon, 4.77% (active); with SNB-75 CNS, -2.08% (active); in the assay on SNB-19 CNS, 62.4%; with U251 CNS, 77.5%. Besides, the growth in the assay with PC-3 prostate is 73.9%; in the assay on SK-MEL-5 melanoma it was 43.8%; in the assay with UACC-62 melanoma, 73.3%; with LOX IMVI melanoma, 62.6%; with SK-MEL-28 melanoma, 67.2%; in the assay with SK-MEL-2 melanoma, 99.1%.

With `CCSc1nnc2n(Cc3ccccc3)c(=O)c3c(C)c(C(N)=O)sc3n12`, the growth was 105% in the assay with MALME-3M melanoma; 103% in the assay with MDA-MB-231 breast; 103% in the assay with RXF 393 renal; 95.1% in the assay with SF-268 CNS; 91.4% with SF-295 CNS; 100% in the assay on UACC-257 melanoma. For the same compound, the growth in the assay on M14 melanoma is 112%; in the assay on HCT-15 colon, 97.9%; in the assay on HT29 colon, 100%; in the assay on SNB-75 CNS, 69.4%; with SNB-19 CNS it was 108%; in the assay with U251 CNS, 103%. Besides, the growth was 97.3% with PC-3 prostate; 95.8% with SK-MEL-5 melanoma; 97.7% with UACC-62 melanoma; 95.6% in the assay with LOX IMVI melanoma; 109% in the assay with SK-MEL-28 melanoma; 102% with SK-MEL-2 melanoma.

With `CN=C(NC)N/N=C(C)\C=N\NC(=NC)NC`, the growth was 105% in the assay with MALME-3M melanoma; 97.8% in the assay with MDA-MB-231 breast; 99.5% with SF-268 CNS; 96.5% in the assay with SF-295 CNS; 99.1% with SF-539 CNS; 100% in the assay on UACC-257 melanoma. For the same compound, the growth in the assay on M14 melanoma was 101%; with HCT-15 colon, 101%; with HT29 colon, 104%; with SNB-19 CNS, 99.4%; in the assay on U251 CNS it was 98.8%; in the assay with PC-3 prostate, 94.8%. Also, the growth in the assay with UACC-62 melanoma was 97.5%; in the assay with SK-MEL-28 melanoma it was 110%; in the assay on SK-MEL-2 melanoma, 117%.

Turning to `CCC(C)CC(CC)NCCN1CCN(C(CC)CC(C)CC)C1=S` (configuration not stated), the growth in the assay on MALME-3M melanoma is -33.8% (active); in the assay on MDA-MB-231 breast, -12.4% (active); in the assay on SF-268 CNS, 61.8%; in the assay on SF-295 CNS, 56.1%; with SF-539 CNS, 69.2%; with UACC-257 melanoma, 39.5%. Besides, the growth in the assay with M14 melanoma was -47.3% (active); in the assay on HCT-15 colon, 22.5%; with HT29 colon it was -24.6% (active); in the assay on SNB-19 CNS, 47.1%; in the assay with U251 CNS, 25.2%; in the assay on PC-3 prostate, 33.4%. Further, the growth in the assay on UACC-62 melanoma was 23.9%; in the assay with LOX IMVI melanoma, -0.0423% (active); in the assay with SK-MEL-28 melanoma, 20.3%; in the assay with SK-MEL-2 melanoma, 94.1%.
